Test results as given in article PMC11006913.

What follows are sequences tested against ALX1 (Homo sapiens, UniProt Q15699 118-204, L144V) (assay: PBM; 200 nM protein, PBS). Details: dsDNA, one strand shown.
Sequence of ALX1 (Q15699 118-204 L144V): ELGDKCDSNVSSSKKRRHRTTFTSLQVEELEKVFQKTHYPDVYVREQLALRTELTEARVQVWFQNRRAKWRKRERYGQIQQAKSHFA
With GTAGGTAA the binding signal was 8.26 upbm affinity estimate (log intensity, higher = more binding, comparable within an allelic series). CTGAATTC was tested, and the binding signal was 7.73 upbm affinity estimate (log intensity, higher = more binding, comparable within an allelic series). With CCGTATTA the binding signal was 8.94 upbm affinity estimate (log intensity, higher = more binding, comparable within an allelic series). CGACTGCC was tested, and the binding signal was 6.48 upbm affinity estimate (log intensity, higher = more binding, comparable within an allelic series). For GCTGGCAC, the binding signal was 6.46 upbm affinity estimate (log intensity, higher = more binding, comparable within an allelic series). In the case of ATTATTGA, the binding signal is reported as 10.4 upbm affinity estimate (log intensity, higher = more binding, comparable within an allelic series). With CCGACGCG the binding signal was 6.16 upbm affinity estimate (log intensity, higher = more binding, comparable within an allelic series). With AGCCTTCG the binding signal was 6.33 upbm affinity estimate (log intensity, higher = more binding, comparable within an allelic series). With AGCCACAG the binding signal was 6.62 upbm affinity estimate (log intensity, higher = more binding, comparable within an allelic series). With CCAGACTC the binding signal was 6.24 upbm affinity estimate (log intensity, higher = more binding, comparable within an allelic series). With ATTGGAAA the binding signal was 8.46 upbm affinity estimate (log intensity, higher = more binding, comparable within an allelic series). For ACATTTAG, the binding signal was 8.38 upbm affinity estimate (log intensity, higher = more binding, comparable within an allelic series). CTCCTAGC was tested, and the binding signal was 6.62 upbm affinity estimate (log intensity, higher = more binding, comparable within an allelic series). With AATTGGTC the binding signal was 9.84 upbm affinity estimate (log intensity, higher = more binding, comparable within an allelic series). CACCTTCG was tested, and the binding signal was 6.61 upbm affinity estimate (log intensity, higher = more binding, comparable within an allelic series). For AGTTAGCC, the binding signal was 7.87 upbm affinity estimate (log intensity, higher = more binding, comparable within an allelic series). For AATCCACA, the binding signal was 8.17 upbm affinity estimate (log intensity, higher = more binding, comparable within an allelic series). For CGGCCGAG, the binding signal was 6.33 upbm affinity estimate (log intensity, higher = more binding, comparable within an allelic series). In the case of CAATATTC, the binding signal is reported as 8.3 upbm affinity estimate (log intensity, higher = more binding, comparable within an allelic series). In the case of AACTAAGT, the binding signal is reported as 8.49 upbm affinity estimate (log intensity, higher = more binding, comparable within an allelic series). In the case of CCTACGCC, the binding signal is reported as 6.43 upbm affinity estimate (log intensity, higher = more binding, comparable within an allelic series). GACTCCCC was tested, and the binding signal was 6.43 upbm affinity estimate (log intensity, higher = more binding, comparable within an allelic series). In the case of AGGCAAAT, the binding signal is reported as 8.05 upbm affinity estimate (log intensity, higher = more binding, comparable within an allelic series). With CTGCTAGC the binding signal was 6.36 upbm affinity estimate (log intensity, higher = more binding, comparable within an allelic series). With ATAACTCC the binding signal was 8.41 upbm affinity estimate (log intensity, higher = more binding, comparable within an allelic series). CTGGGCGA was tested, and the binding signal was 6.34 upbm affinity estimate (log intensity, higher = more binding, comparable within an allelic series). With ACATAATA the binding signal was 9.56 upbm affinity estimate (log intensity, higher = more binding, comparable within an allelic series). In the case of AAGACAAT, the binding signal is reported as 8.75 upbm affinity estimate (log intensity, higher = more binding, comparable within an allelic series). With CGACAGGC the binding signal was 6.36 upbm affinity estimate (log intensity, higher = more binding, comparable within an allelic series). With AAATGGGA the binding signal was 8.33 upbm affinity estimate (log intensity, higher = more binding, comparable within an allelic series). For CCTTTAAC, the binding signal was 8.41 upbm affinity estimate (log intensity, higher = more binding, comparable within an allelic series). AGAAGGGC was tested, and the binding signal was 6.58 upbm affinity estimate (log intensity, higher = more binding, comparable within an allelic series). In the case of CTGGAACC, the binding signal is reported as 6.21 upbm affinity estimate (log intensity, higher = more binding, comparable within an allelic series).
